# Experimental data as given in PubChem BioAssay (Tox21).
# Inconclusive results are not listed. Entries that show only a call come without a potency. Values without a mark were called inactive. Calls of active or inactive are those of the source. The call rests on the fitted dose curve; in most records, active means well fitted cell-killing curve with a large enough effect in the repeat runs; inconclusive means weak or mixed curves, or effect the other way; inactive means flat fitted curve, though single readings scatter.
# Legend:
# [1] = cAMP Responsive Elements (CRE) small molecule antagonists, cell-based qHTS assay: qHTS cell viability counter screen (AID 2060913); conditions: CRE-bla HEK293T viability, CellTiter-Glo luminescence, 5 h; series mostly up to 92.4 µM; further: nearly all actives have a fitted effect of over 40% in size; further: potency means the concentration at half of the fitted maximal effect
# Outline: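 Steps: cells plated and held 18 hrs at 37 C/5% CO2; compounds and NKH477 (0.25 uM final) added; 3 hrs incubation; reporter substrate read; CellTiter-Glo added to measure cytotoxicity by luminescence.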
# [2] = cAMP Responsive Elements (CRE) small molecule agonists, cell-based qHTS assay: qHTS cell viability counter screen (AID 2060914); conditions: CRE-bla HEK293T viability, CellTiter-Glo luminescence, 5 h; series mostly up to 92.4 µM;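 further: viability read after 3 h of compound exposure; nearly all actives have a fitted effect of over 50% in size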
# Outline: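 Cells are seeded and incubated 18 h, treated with compounds in DMSO for 3 h, read for the bla reporter, then given CellTiter-Glo; luminescence is measured after 30 min at room temperature.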
structure (smiles),measurement,setting,value
O=c1[nH]c(=O)n([C@H]2C[C@H](O)[C@@H](CO)O2)cc1F,Potency,[1],inactive
S=C(S)NCCNC(=S)S,Potency,[1],inactive
c1ccc([C@H]2CN3CCSC3=N2)cc1,Potency,[1],inactive
CC(C)(O)CCc1ccccc1,Potency,[1],inactive
CCCc1cc(C(N)=S)ccn1,Potency,[1],inactive
COc1ccc(C(=O)/C(Br)=C\C(=O)O)cc1,Potency,[1],inactive
CC(C)(O)c1ccc(CNC(=O)c2cccnc2Oc2ccc(F)cc2)cc1,Potency,[1],inactive
NCCCCCC(=O)O,Potency,[1],inactive
O=C1c2ccccc2C(=O)c2cc(Cl)ccc21,"viability change, negative = cytotoxic",[1],-0.399% [at 8.39 µM]
CC(C)(C)c1ccc(OC2CCCCC2O)cc1 (stereo not given),Potency,[1],inactive
N#Cc1cscn1,Potency,[1],inactive
NNC(=O)c1ccncc1,Potency,[1],inactive
Cc1ccccc1N=C(N)N=C(N)N,Potency,[1],inactive
C=CC(=O)OCC(CO)(COCC(COC(=O)C=C)(COC(=O)C=C)COC(=O)C=C)COC(=O)C=C,Potency,[1],30.3 µM (active)
CCc1c(C(=O)NN2CCCCC2)nn(-c2ccc(Cl)cc2Cl)c1-c1ccc(Br)cc1,Potency,[1],inactive
Cc1ccc(S(=O)(=O)NC(=O)NC2CCCCC2)cc1,Potency,[1],inactive
OC/C=C/c1ccccc1,Potency,[1],inactive
O=S(=O)(O)c1ccc(Nc2nc(Nc3ccc(/C=C/c4ccc(Nc5nc(Nc6ccc(S(=O)(=O)O)cc6)nc(N(CCO)CCO)n5)cc4S(=O)(=O)O)c(S(=O)(=O)O)c3)nc(N(CCO)CCO)n2)cc1,Potency,[1],inactive
CC(C)=CCC/C(C)=C/C#N,Potency,[1],inactive
COC(=O)CC(=O)C(C)(C)C,Potency,[1],inactive
O=C(OCCOCCO)c1ccccc1Nc1cccc(C(F)(F)F)c1,Potency,[1],inactive
COc1cc2[nH]c(=O)[nH]c(=O)c2cc1OC,Potency,[1],inactive
O=C(C1CCCCC1)N1CC(=O)N2CCc3ccccc3C2C1 (stereo not given),Potency,[1],inactive
CC(C)c1cccc(C(C)C)c1N1C(=O)c2ccc(O)cc2C1=O,Potency,[1],61.1 µM (active)
OC[C@H]1O[C@@H]2O[C@H]3[C@H](O)[C@@H](O)[C@@H](O[C@H]4[C@H](O)[C@@H](O)[C@@H](O[C@H]5[C@H](O)[C@@H](O)[C@@H](O[C@H]6[C@H](O)[C@@H](O)[C@@H](O[C@H]7[C@H](O)[C@@H](O)[C@@H](O[C@H]8[C@H](O)[C@@H](O)[C@@H](O[C@H]9[C@H](O)[C@@H](O)[C@@H](O[C@H]1[C@H](O)[C@H]2O)O[C@@H]9CO)O[C@@H]8CO)O[C@@H]7CO)O[C@@H]6CO)O[C@@H]5CO)O[C@@H]4CO)O[C@@H]3CO,Potency,[1],inactive
CN1[C@@H]2CC[C@@H]1CC(OC(=O)C(CO)c1ccccc1)C2 (stereo not given in full),Potency,[1],inactive
O=C(/C=C/c1ccc(O)c(O)c1)O[C@@H]1C[C@](O)(C(=O)O)C[C@@H](O)[C@H]1O,Potency,[1],inactive
CCCCCCCCCCCCCCCCC(=O)O,Potency,[1],inactive
CCCCCSCCCCC,Potency,[1],inactive
CC(CC1c2ccccc2CCc2ccccc21)CN(C)C (stereo not given),Potency,[1],inactive
ClCCl,Potency,[1],inactive
C1=C\CC/C=C\CC/C=C\CC/1,Potency,[1],inactive
O=C(c1ccccc1)C1CCC1,Potency,[1],inactive
C=C(C)CCCC(C)CCO (stereo not given),Potency,[1],inactive
CCCC(=O)c1cc(O)c(O)cc1O,Potency,[1],inactive
CC(=O)O[C@@]12CO[C@@H]1C[C@H](O)[C@@]1(C)C(=O)[C@H](O)C3=C(C)[C@@H](OC(=O)[C@H](O)[C@@H](NC(=O)OC(C)(C)C)c4ccccc4)C[C@@](O)([C@@H](OC(=O)c4ccccc4)[C@H]21)C3(C)C,Potency,[1],inactive
Cc1cccc2cccnc12,Potency,[1],inactive
Cc1cccc2nccnc12,Potency,[1],inactive
C[C@H](O)C(=O)Nc1c(I)c(C(=O)NC(CO)CO)c(I)c(C(=O)NC(CO)CO)c1I,Potency,[1],inactive
C=CC(C)(CCC=C(C)C)OC(=O)C(C)C (stereo not given),Potency,[1],inactive
CCCCCCCCCCCCCOC(=O)CCSCCC(=O)OCCCCCCCCCCCCC,"viability change, negative = cytotoxic",[1],3.07% [at 18.9 µM]
CC(=O)OC1C2(C)CCC(C2)C1(C)C (stereo not given),Potency,[1],inactive
CCCC(=O)OCCc1ccccc1,Potency,[1],inactive
C=Cc1ccc(S(=O)(=O)O)cc1,Potency,[1],inactive
O=C(O)c1cc(Cl)cc(Cl)c1O,Potency,[1],inactive
CC1=C(C(=O)OC(C)C)C(c2cccc([N+](=O)[O-])c2)C(C(=O)OC2CN(C(c3ccccc3)c3ccccc3)C2)=C(N)N1 (stereo not given),Potency,[1],inactive
CO[Si](CCCNc1ccccc1)(OC)OC,Potency,[1],inactive
CC(C)(C)CC(C)(C)c1ccc(Nc2ccc(C(C)(C)CC(C)(C)C)cc2)cc1,"viability change, negative = cytotoxic",[1],-5.06% [at 8.39 µM]
CCOc1ccc2nc3cc(N)ccc3c(N)c2c1,Potency,[1],inactive
CC(=O)CC(C)(C)O,Potency,[1],inactive
N[C@@H](Cc1ccc(O)cc1)C(=O)O,"viability change, negative = cytotoxic",[1],-0.963% [at 8.39 µM]
O=C1Cc2cc(Cl)ccc2N1,Potency,[1],inactive
Cc1cc(C)c(C)c(C)c1,Potency,[1],inactive
CC(=N\O)/C(C)=N/O,Potency,[1],inactive
CCN(CC)CCOc1ccc(C(O)(Cc2ccc(Cl)cc2)c2ccc(C)cc2)cc1 (stereo not given),Potency,[1],26.6 µM (active)
CC(C)NCC(O)COc1ccc(COCCOC(C)C)cc1 (stereo not given),Potency,[1],inactive
C=CC(=O)OCC(CO)(COC(=O)C=C)COC(=O)C=C,Potency,[1],28.5 µM (active)
C=Cc1ccc(C=C)cc1,Potency,[1],inactive
CC[C@@H](N)CO,Potency,[1],inactive
Nc1ncnc2c1ncn2[C@@H]1O[C@H](COP(=O)(O)O)[C@@H](O)[C@H]1O,Potency,[1],inactive
CCC(C)(C)c1ccc(CC(C)CN2C[C@@H](C)O[C@@H](C)C2)cc1 (stereo not given in full),Potency,[1],inactive
O=C1C=CC(=O)N1c1ccc(Cc2ccc(N3C(=O)C=CC3=O)cc2)cc1,Potency,[1],54.5 µM (active)
C=CC(=O)N1CCOCC1,Potency,[1],inactive
COc1cccc(OC)c1O,Potency,[1],inactive
C/C=C\C/C=C/CCCCCCCCOC(C)=O,Potency,[1],inactive
Cn1c(=O)c2c(ncn2CC(=O)O)n(C)c1=O,Potency,[1],inactive
CC(C)(C)C(=O)C(Oc1ccc(Cl)cc1)n1ccnc1 (stereo not given),Potency,[1],inactive
NC(=O)c1ccc([N+](=O)[O-])cc1Cl,Potency,[1],inactive
CCCCCCCCCCCCN(CCCCCCCCCCCC)CCCCCCCCCCCC,Potency,[1],inactive
COC(=O)N/N=C/c1c[n+]([O-])c2ccccc2[n+]1[O-],Potency,[1],inactive
N#CCC(=O)O,Potency,[1],inactive
Cc1ccc(N)c(S(=O)(=O)O)c1,Potency,[1],inactive
Oc1c(Cl)cc(Cl)c2cccnc12,Potency,[1],inactive
CCCCCCOC(=O)c1ccccc1,Potency,[1],inactive
O=S(=O)(O)c1cccc2c(S(=O)(=O)O)cccc12,Potency,[1],inactive
CC(C)OC(=O)C(C)(C)Oc1ccc(C(=O)c2ccc(Cl)cc2)cc1,Potency,[1],inactive
COc1cc(N)c(Cl)cc1C(=O)NC1CCN(CCCOc2ccc(F)cc2)CC1OC (stereo not given),Potency,[1],inactive
COc1ccccc1OCC1CNC(=O)O1 (stereo not given),Potency,[1],inactive
N[C@@H](CSSC[C@H](N)C(=O)O)C(=O)O,"viability change, negative = cytotoxic",[1],0% [at 0.349 µM]
O=C(O)Cc1ccc2c(c1)C(=O)c1ccccc1CO2,Potency,[1],inactive
Cc1c(Cl)c(=O)oc2cc(O)ccc12,Potency,[1],inactive
same,Potency,[2],inactive
C[C@H]1C[C@@H](O)CC(C)(C)C1,Potency,[1],inactive
same,Potency,[2],inactive
O=S(=O)(O)c1cc(O)c(O)c(S(=O)(=O)O)c1,Potency,[1],inactive
same,Potency,[2],inactive
N=C(N)c1ccc2cc(OC(=O)c3ccc(N=C(N)N)cc3)ccc2c1,Potency,[1],inactive
same,Potency,[2],inactive
CCOc1ccc(N)c([N+](=O)[O-])c1,Potency,[1],inactive
same,Potency,[2],inactive
COc1cccc(O)c1O,Potency,[1],inactive
same,Potency,[2],inactive
CC(C)CCOC(=O)/C=C/c1ccccc1,Potency,[1],inactive
same,Potency,[2],inactive
O=C1CCCCCCCCCCCCCCCO1,Potency,[1],inactive
same,Potency,[2],inactive
Cc1ccc(C(=O)c2ccc(CC(=O)O)n2C)cc1,Potency,[1],inactive
same,Potency,[2],inactive
O=[N+]([O-])c1ccc(F)c(Cl)c1,Potency,[1],inactive
same,Potency,[2],inactive
[O]=[Bi],"viability change, negative = cytotoxic",[1],-2.63% [at 8.39 µM]
same,"activity change, negative = cytotoxicity",[2],-8.94% [at 8.39 µM]
Cc1c(N)cccc1C(F)(F)F,Potency,[1],inactive
same,Potency,[2],inactive
CC(C)OC(=O)CCC(=O)OC(C)C,Potency,[1],inactive
same,Potency,[2],inactive
CN(C)CCN(Cc1ccc(Cl)cc1)c1ccccn1,Potency,[1],inactive
same,Potency,[2],inactive
CO[Si](CCC1CCC2OC2C1)(OC)OC (stereo not given),Potency,[1],inactive
same,Potency,[2],inactive
CCC(C(=O)OCCN1CCOC(c2ccccc2)C1C)c1ccccc1 (stereo not given),Potency,[1],inactive
same,Potency,[2],inactive
CC(=O)N[C@@H](CCC(=O)O)C(=O)O,Potency,[1],inactive
same,Potency,[2],inactive
CCN1CCC[C@H]1CNC(=O)c1cc(S(N)(=O)=O)ccc1OC,Potency,[1],inactive
same,Potency,[2],inactive
Clc1ccc2c(c1)C(N1CCNCC1)=Nc1ccccc1O2,Potency,[1],inactive
same,Potency,[2],inactive
ClC(Cl)Cl,Potency,[1],inactive
same,Potency,[2],inactive
CC(C)OCC1CO1 (stereo not given),Potency,[1],inactive
same,Potency,[2],inactive
C=C(C)C(=O)OCCCCCCCCCCOC(=O)C(=C)C,Potency,[1],inactive
same,Potency,[2],inactive
Cn1c(=O)[nH]c2ncn(C)c2c1=O,Potency,[1],inactive
same,Potency,[2],inactive
Oc1cc2c(cc1O)[C@H]1c3ccc(O)c(O)c3OC[C@@]1(O)C2,Potency,[1],inactive
same,Potency,[2],inactive
CC(C)c1ccccc1N,Potency,[1],inactive
same,Potency,[2],inactive
COC(=O)CCCCCCCCC(=O)OC,Potency,[1],inactive
same,Potency,[2],inactive
c1ccc2c(c1)Oc1ccccc1S2,Potency,[1],inactive
same,Potency,[2],inactive
Clc1ccc(C(Cn2ccnc2)OCc2ccc(Sc3ccccc3)cc2)c(Cl)c1 (stereo not given),Potency,[1],inactive
same,Potency,[2],inactive
CC(=O)c1cc(C)oc1C,Potency,[1],inactive
same,Potency,[2],inactive
CCn1c2ccccc2c2ccccc21,Potency,[1],inactive
same,Potency,[2],inactive
Sc1nc(S)nc(S)n1,Potency,[1],inactive
same,Potency,[2],inactive
O=[N+]([O-])c1nccn1CO[C@@H](CO)[C@H](O)CO,Potency,[1],inactive
same,Potency,[2],inactive
Cc1ccc(C)o1,Potency,[1],inactive
same,Potency,[2],inactive
C=CCCCCCCCCC=O,Potency,[1],inactive
same,Potency,[2],inactive
CC(O)C(CO)C(C)O (stereo not given),Potency,[1],inactive
same,Potency,[2],inactive
BrC/C=C/CBr,"viability change, negative = cytotoxic",[1],15.6% [at 18.9 µM]
same,"activity change, negative = cytotoxicity",[2],3.61% [at 18.9 µM]
O=P(O)(O)O,Potency,[1],inactive
same,Potency,[2],inactive
CC(C)COC(=O)CCCCC(=O)OCC(C)C,Potency,[1],inactive
same,Potency,[2],inactive
O=[N+]([O-])c1cc[n+]([O-])cc1,Potency,[1],inactive
same,Potency,[2],inactive
O=C(O)COc1ccc2ccccc2c1,Potency,[1],inactive
same,Potency,[2],inactive
